How the values were obtained:
Conditions in all cases: concentration: 1 μM, replicates: in singlicate; n = 1
NEK11 = test system: NEK11
NEK1 = test system: NEK1
NEK2 = test system: NEK2
NEK3 = test system: NEK3
NEK4 = test system: NEK4
NEK5 = test system: NEK5
NEK6 = test system: NEK6
NEK7 = test system: NEK7
NEK9 = test system: NEK9
NIK = test system: T1, NIK
T1 construct: gene MAP3K14

NIM1 = test system: T2, NIM1
T2 construct: gene MGC42105

NLK = test system: NLK
OSR1 = test system: T3, OSR1
T3 construct: gene OXSR1

PAK1 = test system: PAK1
PAK2 = test system: PAK2
PAK3 = test system: PAK3
PAK4 = test system: PAK4
PAK6 = test system: PAK6
PAK7 = test system: PAK7
PCTK1 = test system: T4, PCTK1
T4 construct: gene CDK16
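Also: KINOMEscan kinase panel screen.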

Row | Structure (SMILES) | %Inh (NEK11) | %Inh (NEK1) | %Inh (NEK2) | %Inh (NEK3) | %Inh (NEK4) | %Inh (NEK5) | %Inh (NEK6) | %Inh (NEK7) | %Inh (NEK9) | %Inh (NIK) | %Inh (NIM1) | %Inh (NLK) | %Inh (OSR1) | %Inh (PAK1) | %Inh (PAK2) | %Inh (PAK3) | %Inh (PAK4) | %Inh (PAK6) | %Inh (PAK7) | %Inh (PCTK1)
1 | Cl.c1ccc(-c2ccc3c(Nc4ccc5[nH]ncc5c4)ccnc3c2)nc1 [GW440137] | 0% | 0% | 0% | 11% | 0% | 13% | 0% | 0% | 7% | 10% | 14% | 28% | 5% | 10% | 0% | 0% | 0% | 3% | 0% | 2%
2 | COc1cccc(C(=O)Nc2cccc(Oc3ccc4nc(NC(=O)C5CC5)cn4n3)c2)c1 | 0% | 16% | 8% | 19% | 0% | 23% | 5% | 0% | 0% | 0% | 0% | 0% | 0% | 17% | 26% | 23% | 18% | 15% | 0% | 0%
3 | Cn1cc(-c2ccc3c(c2)CCN3C(=O)Cc2cccc(Cl)c2)c2c(N)ncnc21 [GSK2606590] | 0% | 26% | 66% | 1% | 22% | 32% | 11% | 0% | 18% | 23% | 0% | 0% | 16% | 17% | 22% | 46% | 0% | 0% | 9% | 0%
4 | Cl.Cl.NCC(NCc1ccc(-c2ccnc3[nH]ccc23)s1)c1ccccc1 (stereo not shown) [GSK1321565] | 13% | 0% | 0% | 0% | 0% | 10% | 0% | 0% | 6% | 20% | 0% | 8% | 10% | 0% | 0% | 69% | 0% | 2% | 0% | 0%
5 | Cc1cccc(NC(=O)Nc2ccc(Oc3ncnc4ccn(C)c34)cc2)c1 | 0% | 0% | 0% | 19% | 0% | 0% | 16% | 0% | 1% | 5% | 0% | 0% | 0% | 0% | 0% | 0% | 0% | 0% | 0% | 0%
6 | Nc1ncc(-c2ccc3nccc(-c4ccncc4)c3c2)cc1S(=O)(=O)N1CCOCC1 [GSK1627798] | 0% | 0% | 12% | 0% | 5% | 0% | 0% | 0% | 2% | 0% | 0% | 0% | 0% | 9% | 20% | 5% | 0% | 0% | 0% | 3%
7 | Cc1cccc(Nc2nc(N[C@H]3CCNC3)ncc2C(N)=O)c1.Cl [GSK2197149] | 0% | 50% | 0% | 7% | 27% | 8% | 0% | 0% | 0% | 20% | 11% | 0% | 18% | 38% | 70% | 66% | 95.8% | 78% | 98% | 14%
8 | O=C(NC1CCN(c2ccnc(Nc3ccc(F)cc3)n2)C1)c1cc2ccccc2s1 (stereo not shown) [GSK1379716] | 20% | 0% | 8% | 9% | 0% | 13% | 3% | 0% | 17% | 42% | 34% | 31% | 11% | 18% | 16% | 19% | 0% | 0% | 4% | 0%
9 | Cc1ccc(C(=O)Nc2ccc(Nc3ccnc4cc(-c5nccs5)ccc34)cc2O)cc1.Cl [GW494702] | 40% | 0% | 0% | 0% | 3% | 0% | 0% | 0% | 0% | 12% | 19% | 0% | 6% | 0% | 0% | 9% | 1% | 0% | 0% | 0%
10 | Oc1cc(Nc2ccnc3cc(I)ccc23)ccc1F [GW552771] | 0% | 0% | 0% | 1% | 38% | 0% | 0% | 0% | 0% | 0% | 17% | 58% | 8% | 0% | 0% | 17% | 0% | 0% | 0% | 3%
11 | COc1ccc(Nc2nccc(NCCNC(=O)c3cc4ccccc4s3)n2)cc1 [GSK1379896] | 3% | 0% | 22% | 0% | 14% | 13% | 0% | 0% | 21% | 7% | 4% | 49% | 10% | 7% | 0% | 2% | 0% | 1% | 0% | 1%
12 | Cc1occc1-c1ncc(OC[C@@H](N)Cc2c[nH]c3ccccc23)cc1-c1ccc2[nH]nc(C)c2c1.O=C(O)C(F)(F)F [GSK682037] | 0% | 24% | 0% | 0% | 0% | 24% | 0% | 0% | 8% | 78% | 33% | 39% | 8% | 97.5% | 68% | 32% | 2% | 15% | 36% | 0%
13 | Fc1ccc(-c2ncn(C3CCNCC3)c2-c2ccnc(Oc3ccc(-c4ccccc4)cc3)n2)cc1 [SB-245391] | 24% | 36% | 25% | 13% | 0% | 4% | 17% | 0% | 7% | 31% | 42% | 52% | 36% | 25% | 18% | 22% | 14% | 25% | 0% | 16%
14 | Nc1n[nH]c2cnc(-c3ccccc3)cc12 [SB-642124] | 3% | 0% | 0% | 79% | 12% | 96.5% | 0% | 0% | 0% | 10% | 29% | 31% | 12% | 21% | 15% | 34% | 0% | 0% | 6% | 11%
15 | C[C@@H]1CC[C@@H](C(=O)Nc2ccccc2)CN1c1cc(-c2ccc3c(N)n[nH]c3c2)nc(N)n1 [GSK2286062] | 0% | 1% | 0% | 4% | 0% | 7% | 0% | 0% | 8% | 0% | 23% | 11% | 10% | 20% | 6% | 0% | 0% | 0% | 6% | 0%
16 | CN(c1ccc(NC(=O)Nc2cc(C(F)(F)F)ccc2F)cc1)c1ccnc(Nc2ccc(S(N)(=O)=O)cc2)n1 [GW809893] | 0% | 100% | 0% | 15% | 26% | 31% | 20% | 0% | 37% | 38% | 0% | 78% | 6% | 2% | 11% | 23% | 2% | 10% | 0% | 69%
17 | Cl.NC(=O)c1cccc(Nc2nccc(Nc3ccc(Oc4c(Cl)cccc4Cl)c(Cl)c3)n2)c1 [GW659009] | 0% | 0% | 1% | 87% | 3% | 26% | 86% | 5% | 6% | 14% | 7% | 0% | 15% | 34% | 8% | 72% | 0% | 0% | 0% | 0%
18 | CCn1c(-c2nonc2N)nc2c(C#CC(C)(C)O)nc(OC[C@H](N)c3ccccc3)cc21 [GSK943949] | 0% | 0% | 0% | 3% | 0% | 0% | 14% | 0% | 0% | 72% | 0% | 7% | 0% | 0% | 0% | 27% | 94.6% | 97.9% | 98% | 0%
19 | Clc1ccc(-c2nn3ncccc3c2-c2ccnc(Nc3ccc4c(c3)OCCO4)n2)cc1 [GW829116] | 0% | 0% | 0% | 12% | 0% | 0% | 0% | 0% | 0% | 10% | 0% | 61% | 0% | 0% | 28% | 0% | 0% | 2% | 0% | 0%
20 | Nc1ncnc2c1nc(-c1ccccc1)n2-c1ccccc1 [SKF-97293] | 30% | 23% | 0% | 2% | 26% | 0% | 15% | 6% | 0% | 34% | 66% | 0% | 39% | 29% | 56% | 27% | 16% | 8% | 0% | 9%

From publication PMC5540273 (PLoS ONE, 2017)
